Assay results: PubChem BioAssay (Tox21)
Inconclusive results are not listed. A call without a number means that no potency is given here. Calls of active or inactive are those of the source. The call rests on the fitted dose curve; in most records, active means well fitted curve in the direction sought with a large enough effect in the repeat runs; inconclusive means weak or mixed curves; inactive means no such curve, though single readings can be large; an effect the other way counts as inactive or inconclusive.

Experiments:
[1] = molecular target: Cytochrome P450 2C19 (Homo sapiens) (UniProt P33261); test: Cytochrome P450 Family 2 Subfamily C Member 19 (CYP2C19) small molecule antagonists: luciferase reporter qHTS assay (AID 1671197); further: nearly all actives have a fitted effect of over 65% in size
In short: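 Relative luminescence units recorded 20 min after the detection reagent stopped a 1 h, 37C CYP2C19 reaction on proluciferin substrate, which was started by NADPH regeneration following 10 min room-temperature compound preincubation; ketoconazole positive control.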

[2] = molecular target: Cytochrome P450 1A2 (Homo sapiens) (UniProt P05177); test: Cytochrome P450 Family 1 Subfamily A Member 2 (CYP1A2) small molecule antagonists: luciferase reporter qHTS assay (AID 1671199); further: nearly all actives have a fitted effect of over 50% in size
In short: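 Steps: enzyme-substrate mix dispensed; test compounds and furafylline control pinned in; 10 min room temperature; NADPH regeneration solution added, 1 h; reaction stopped with luciferin detection reagent; luminescence read after 20 min.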

[3] = molecular target: Voltage-gated inwardly rectifying potassium channel KCNH2 (Homo sapiens) (UniProt Q12809); test: Human Ether-a-go-go-Related Gene (hERG) channel small molecule antagonists: fluorescence cell-based qHTS assay (AID 1671200); further: nearly all actives have a fitted effect of over 50% in size
In short: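 Thallium flux as potassium surrogate: FluxOR II dye loaded 1 h at room temperature into hERG-expressing U2OS cells, then stimulus buffer added after 10 min. Kinetic 480 nm excitation/540 nm emission read, 2 min.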

[4] = molecular target: Cytochrome P450 3A4 (Homo sapiens) (UniProt P08684); test: Cytochrome P450 Family 3 Subfamily A Member 4 (CYP3A4) small molecule antagonists: luciferase reporter qHTS assay (AID 1671201); further: nearly all actives have a fitted effect of over 50% in size
In short: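 Recombinant human CYP3A4 converts a proluciferin substrate to luciferin over 1 h at room temperature after NADPH regeneration solution is added (compound preincubated 10 min); detection reagent stops reaction, luminescence read 20 min later as relative units.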

[5] = molecular target: Cytochrome P450 2C9 (Homo sapiens) (UniProt P11712); test: Cytochrome P450 Family 2 Subfamily C Member 9 (CYP2C9) small molecule antagonists: luciferase reporter qHTS assay (AID 1671198); further: nearly all actives have a fitted effect of over 50% in size
In short: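 Enzyme-substrate mix preincubated with compound 10 min at room temperature; reaction started with NADPH regeneration solution, 1 h 37C. Luminescent luciferin product read after 20 min detection reagent.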
Potency means the concentration at half of the fitted maximal effect.

Chain of Voltage-gated inwardly rectifying potassium channel KCNH2 (Homo sapiens) (Q12809 whole entry, looked up): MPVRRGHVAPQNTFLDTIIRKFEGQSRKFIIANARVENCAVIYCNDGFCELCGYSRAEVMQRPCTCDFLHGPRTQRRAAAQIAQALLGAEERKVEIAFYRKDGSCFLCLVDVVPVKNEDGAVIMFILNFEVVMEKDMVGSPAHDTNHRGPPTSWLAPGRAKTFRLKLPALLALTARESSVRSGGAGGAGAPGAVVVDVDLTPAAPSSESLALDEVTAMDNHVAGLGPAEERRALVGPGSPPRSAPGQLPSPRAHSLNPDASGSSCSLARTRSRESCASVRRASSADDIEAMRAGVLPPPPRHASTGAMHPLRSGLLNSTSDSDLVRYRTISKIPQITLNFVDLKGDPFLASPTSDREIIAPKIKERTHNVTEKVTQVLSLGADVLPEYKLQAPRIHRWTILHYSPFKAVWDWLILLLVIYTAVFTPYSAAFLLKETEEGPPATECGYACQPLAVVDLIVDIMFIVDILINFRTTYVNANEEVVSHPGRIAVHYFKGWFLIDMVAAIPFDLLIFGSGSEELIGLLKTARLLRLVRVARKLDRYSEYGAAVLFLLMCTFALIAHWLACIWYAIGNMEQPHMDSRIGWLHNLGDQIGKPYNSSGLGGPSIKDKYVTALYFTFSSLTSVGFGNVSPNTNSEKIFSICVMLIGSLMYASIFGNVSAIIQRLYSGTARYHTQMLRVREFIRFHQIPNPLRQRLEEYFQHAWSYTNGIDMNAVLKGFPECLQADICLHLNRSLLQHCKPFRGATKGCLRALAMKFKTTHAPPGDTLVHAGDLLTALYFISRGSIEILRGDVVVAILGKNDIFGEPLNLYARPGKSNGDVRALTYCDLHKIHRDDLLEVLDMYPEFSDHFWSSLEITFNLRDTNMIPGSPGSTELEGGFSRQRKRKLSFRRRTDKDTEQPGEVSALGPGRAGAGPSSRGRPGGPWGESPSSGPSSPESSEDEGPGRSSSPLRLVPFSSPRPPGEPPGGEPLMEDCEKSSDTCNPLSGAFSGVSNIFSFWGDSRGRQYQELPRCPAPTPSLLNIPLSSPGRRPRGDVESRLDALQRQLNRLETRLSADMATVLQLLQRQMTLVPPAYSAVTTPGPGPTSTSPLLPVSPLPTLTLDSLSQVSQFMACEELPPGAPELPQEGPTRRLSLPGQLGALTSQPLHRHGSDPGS
Chain of Cytochrome P450 1A2 (Homo sapiens) (P05177 whole entry, looked up): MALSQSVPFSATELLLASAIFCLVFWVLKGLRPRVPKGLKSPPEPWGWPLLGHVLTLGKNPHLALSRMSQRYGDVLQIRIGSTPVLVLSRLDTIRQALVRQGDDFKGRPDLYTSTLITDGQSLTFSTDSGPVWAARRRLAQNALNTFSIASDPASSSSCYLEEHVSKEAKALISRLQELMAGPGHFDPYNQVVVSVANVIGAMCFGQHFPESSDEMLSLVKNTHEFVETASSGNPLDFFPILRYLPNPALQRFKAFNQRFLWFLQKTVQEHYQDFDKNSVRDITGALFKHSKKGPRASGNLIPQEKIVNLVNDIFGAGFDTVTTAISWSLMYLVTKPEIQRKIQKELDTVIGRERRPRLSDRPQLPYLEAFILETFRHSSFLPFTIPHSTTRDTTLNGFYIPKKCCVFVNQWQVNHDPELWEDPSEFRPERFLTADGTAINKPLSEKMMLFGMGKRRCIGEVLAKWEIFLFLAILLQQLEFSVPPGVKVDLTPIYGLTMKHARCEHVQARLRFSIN
Chain of Cytochrome P450 2C9 (Homo sapiens) (P11712 whole entry, looked up): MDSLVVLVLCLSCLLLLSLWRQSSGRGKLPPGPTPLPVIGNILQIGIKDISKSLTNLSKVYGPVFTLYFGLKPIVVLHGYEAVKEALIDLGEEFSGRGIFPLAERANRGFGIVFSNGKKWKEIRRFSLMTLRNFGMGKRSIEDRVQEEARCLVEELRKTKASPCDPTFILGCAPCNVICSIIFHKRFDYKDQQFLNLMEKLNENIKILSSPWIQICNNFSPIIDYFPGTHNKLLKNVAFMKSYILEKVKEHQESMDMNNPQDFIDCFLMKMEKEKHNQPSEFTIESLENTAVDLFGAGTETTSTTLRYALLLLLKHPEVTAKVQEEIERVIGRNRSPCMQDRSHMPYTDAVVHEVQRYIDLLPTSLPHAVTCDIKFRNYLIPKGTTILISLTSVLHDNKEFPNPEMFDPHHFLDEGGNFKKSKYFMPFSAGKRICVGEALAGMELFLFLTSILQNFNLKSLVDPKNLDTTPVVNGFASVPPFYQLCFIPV
Chain of Cytochrome P450 3A4 (Homo sapiens) (P08684 whole entry, looked up): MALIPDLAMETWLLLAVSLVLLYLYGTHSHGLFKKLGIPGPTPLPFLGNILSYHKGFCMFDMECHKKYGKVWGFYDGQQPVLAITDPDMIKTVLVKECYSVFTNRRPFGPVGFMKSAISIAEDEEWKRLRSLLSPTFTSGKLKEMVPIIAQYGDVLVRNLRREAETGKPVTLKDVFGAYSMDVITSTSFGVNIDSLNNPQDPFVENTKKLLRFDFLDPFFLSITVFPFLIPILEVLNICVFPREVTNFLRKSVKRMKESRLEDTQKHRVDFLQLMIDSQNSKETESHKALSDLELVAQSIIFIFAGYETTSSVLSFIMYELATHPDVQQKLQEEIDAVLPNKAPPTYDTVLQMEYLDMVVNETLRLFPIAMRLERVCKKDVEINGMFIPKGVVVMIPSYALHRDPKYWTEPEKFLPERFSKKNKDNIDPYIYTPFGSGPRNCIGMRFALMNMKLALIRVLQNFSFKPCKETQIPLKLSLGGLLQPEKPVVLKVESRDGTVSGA
Chain of Cytochrome P450 2C19 (Homo sapiens) (P33261 whole entry, looked up): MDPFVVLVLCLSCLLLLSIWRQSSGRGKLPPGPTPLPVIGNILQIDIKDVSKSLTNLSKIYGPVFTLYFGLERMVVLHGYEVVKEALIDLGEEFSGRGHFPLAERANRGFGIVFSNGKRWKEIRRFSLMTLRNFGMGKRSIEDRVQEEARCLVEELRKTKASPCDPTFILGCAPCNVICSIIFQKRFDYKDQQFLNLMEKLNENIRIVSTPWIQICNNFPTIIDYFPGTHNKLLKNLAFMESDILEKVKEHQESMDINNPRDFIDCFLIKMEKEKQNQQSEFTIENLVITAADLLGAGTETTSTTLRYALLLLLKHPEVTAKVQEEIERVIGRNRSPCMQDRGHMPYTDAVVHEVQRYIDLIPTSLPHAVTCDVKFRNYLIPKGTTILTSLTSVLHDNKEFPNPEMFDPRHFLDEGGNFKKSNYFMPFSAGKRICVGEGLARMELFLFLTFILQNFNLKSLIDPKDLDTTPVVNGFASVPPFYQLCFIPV

Row | Compound | Potency [1] | Potency [2] | Potency [3] | Potency [4] | Potency [5]
1 | C=C1c2cccc(O)c2C(O)=C2C(=O)[C@]3(O)C(O)=C(C(N)=O)C(=O)[C@@H](N(C)C)[C@@H]3[C@@H](O)[C@H]12 | inactive | inactive | inactive | inactive | –
2 | Oc1cccc(Nc2ccccc2)c1 | 13.2 µM (active) | 11.7 µM (active) | inactive | 29.5 µM (active) | –
3 | CCOC(C)=O | – | inactive | inactive | inactive | inactive
4 | CCCCCCCC/C=C\CCCCCCCCCCCC(=O)O | – | inactive | inactive | inactive | inactive
5 | Cc1ccc(CO)cc1 | – | 32.1 µM (active) | inactive | inactive | inactive
6 | CC(C)(C)C(=O)C(=O)O | – | inactive | inactive | inactive | inactive
7 | O=C(Cn1ccnc1[N+](=O)[O-])NCCO | – | inactive | inactive | inactive | inactive
8 | O=[N+]([O-])c1ccc(O/N=C/c2cc(Br)c(O)c(Br)c2)c([N+](=O)[O-])c1 | – | inactive | inactive | inactive | 9.98 µM (active)
9 | CCN(CC)CCNC(=O)COc1ccc(OC)cc1 | – | inactive | inactive | inactive | inactive
10 | O=[N+]([O-])c1ccc(Nc2ccc(Nc3ccccc3)c(S(=O)(=O)O)c2)c([N+](=O)[O-])c1 | – | inactive | inactive | inactive | 35.6 µM (active)
11 | OC[C@H]1O[C@@H](n2cnc3c(=S)nc[nH]c32)[C@H](O)[C@@H]1O | – | – | inactive | inactive | 13.8 µM (active)
12 | CC(C)=CCC/C(C)=C/CC/C(C)=C/CCC(=O)OC/C=C(\C)CCC=C(C)C | – | inactive | inactive | inactive | inactive
13 | O=c1cc(-c2ccccc2)oc2ccc3ccccc3c12 | – | 5.64 µM (active) | inactive | 17.8 µM (active) | 3.17 µM (active)
14 | C=C(C)[C@@H]1CCC2=CCC[C@@H](C)[C@]2(C)C1 | – | inactive | inactive | 71 µM (active) | 63.3 µM (active)
15 | CCC(C)COC(C)=O (stereo not given) | – | inactive | inactive | inactive | inactive
16 | CCn1cc(C(=O)O)c(=O)c2cc(F)c(N3CCNCC3)cc21 | – | inactive | inactive | inactive | inactive
17 | O=C(O)C[C@H](NC(=O)OCc1ccccc1)C(=O)O | – | inactive | inactive | inactive | inactive
18 | C1C[C@@H]2[C@H]3CC[C@H](C3)[C@@H]2C1 | – | – | inactive | – | inactive
19 | O=C(O)CCCCCCCCCCCBr | – | inactive | inactive | inactive | inactive
20 | O=c1[nH]ncc2ccccc12 | – | inactive | inactive | inactive | inactive
21 | N#CCCN(CCO)CCO | – | inactive | inactive | inactive | inactive

Row | Compound | Potency [1] | Potency [2] | Potency [3] | Potency [4] | Potency [5]
22 | C=C(C)C(=O)OCCCCCCCCCCCCC | – | inactive | inactive | 55.7 µM (active) | inactive
23 | O=C1Cc2cc(Cl)ccc2N1 | – | 11 µM (active) | inactive | inactive | 17.4 µM (active)
24 | OC1(c2ccccc2)CCNCC1 | – | inactive | inactive | inactive | inactive
25 | CC(=O)OCC[N+](C)(C)C | – | 24.5 µM (active) | inactive | inactive | inactive
26 | FC(F)(F)c1ccccc1Cl | – | inactive | inactive | inactive | inactive
27 | CC1CC(C)C(=O)C1=O (stereo not given) | – | inactive | inactive | inactive | inactive
28 | Oc1c(I)cc(I)c2cccnc12 | – | inactive | inactive | inactive | inactive
29 | CC=C(Cl)Cl | – | inactive | inactive | inactive | inactive
30 | Cc1ccc(Cl)c(Nc2ccccc2C(=O)O)c1Cl | – | inactive | inactive | inactive | 17.4 µM (active)
31 | CCOC(=O)/C=C/C(=O)OCC | – | – | inactive | inactive | inactive
32 | CCCCCCCCC(CCCCCC)C(=O)O (stereo not given) | – | inactive | inactive | inactive | 25.2 µM (active)
33 | CC1(C)[C@H](C(=O)O)N2C(=O)C[C@H]2S1(=O)=O | – | inactive | inactive | inactive | inactive
34 | Clc1cc(Cl)nc(Cl)n1 | – | 36 µM (active) | inactive | inactive | inactive
35 | O=C=Nc1cccc(C(F)(F)F)c1 | – | inactive | inactive | inactive | inactive
36 | Nc1ccc(N=Nc2ccccc2)c(N)c1 | – | 7.8 µM (active) | 17 µM (active) | 11 µM (active) | 31 µM (active)
37 | CC(=O)Nc1ccc(C)cc1C | – | inactive | inactive | inactive | inactive
38 | C[C@@H](O)[C@H]1C(=O)N2C(C(=O)O)=C([C@H]3CCCO3)S[C@H]12 | – | inactive | inactive | inactive | inactive
39 | O=C=Nc1ccc(Cl)c(Cl)c1 | – | 35 µM (active) | inactive | 31.2 µM (active) | 39.3 µM (active)
40 | C=C(C)CCCC(C)CCO (stereo not given) | – | – | inactive | 28.3 µM (active) | 39.9 µM (active)
41 | CC(C)(O)c1ccc(CNC(=O)c2cccnc2Oc2ccc3nonc3c2)cc1 | – | – | inactive | 25.2 µM (active) | 25.2 µM (active)
42 | Cc1ccccc1S | – | 50.7 µM (active) | inactive | inactive | 45.2 µM (active)

Row | Compound | Potency [1] | Potency [2] | Potency [3] | Potency [4] | Potency [5]
43 | CCC(C)COC(=O)CC(C)C (stereo not given) | – | – | inactive | inactive | 71 µM (active)
44 | CCCC(=O)C(=O)O | – | – | inactive | inactive | inactive
45 | COc1ccccc1N1CCN(CC(O)COc2cccc3ccccc23)CC1 (stereo not given) | – | – | 1.9 µM (active) | inactive | –
46 | CCOC(=O)OC(C)OC(=O)[C@@H]1N2C(=O)[C@@H](NC(=O)[C@H](N)c3ccccc3)[C@H]2SC1(C)C (stereo not given in full) | – | – | inactive | – | –
47 | NC(=O)c1ccncc1 | – | – | inactive | inactive | inactive
48 | CCC=CC#N | – | – | inactive | inactive | inactive
49 | O=C1CCCCCCCCCCOCCCCO1 | – | 35.6 µM (active) | – | 39.9 µM (active) | –
50 | CCCCCCCCCCC(=O)O | – | inactive | inactive | inactive | –
51 | Cc1cc(O)ccc1O | – | inactive | inactive | – | –
52 | CC1(C)[C@@H](OC(=O)CCC(=O)O)CC[C@]2(C)[C@H]3C(=O)C=C4[C@@H]5C[C@@](C)(C(=O)O)CC[C@]5(C)CC[C@@]4(C)[C@]3(C)CC[C@@H]12 | – | – | inactive | – | –
53 | NNC(=O)CP(=O)(c1ccccc1)c1ccccc1 | – | inactive | inactive | – | –
54 | CC(C)COCC(CN(Cc1ccccc1)c1ccccc1)N1CCCC1 (stereo not given) | – | inactive | – | – | –
55 | C[C@@]12CCC[C@H]1[C@@H]1CC[C@H]3C[C@@H](O)CC[C@]3(C)[C@H]1CC2 | – | inactive | inactive | – | –
56 | C[C@H]1c2cccc(O)c2C(O)=C2C(=O)[C@]3(O)C(O)=C(C(N)=O)C(=O)[C@@H](N(C)C)[C@@H]3[C@@H](O)[C@@H]21 | – | inactive | inactive | inactive | –
57 | CN1C[C@H](C(=O)N[C@]2(C)O[C@@]3(O)[C@@H]4CCCN4C(=O)[C@H](Cc4ccccc4)N3C2=O)C[C@@H]2c3cccc4[nH]cc(c34)C[C@H]21 | – | inactive | – | – | –
58 | O=c1cc(-c2ccccc2)oc2cc(O)cc(O)c12 | – | – | inactive | 17.8 µM (active) | –
59 | O=c1c(O)c(-c2ccc(O)cc2)oc2cc(O)cc(O)c12 | – | – | inactive | – | –
60 | CC(CCC(=O)O)C(=O)O (stereo not given) | – | – | inactive | inactive | inactive
61 | CCC1NC(=O)c2cc(S(N)(=O)=O)c(Cl)cc2N1 (stereo not given) | – | – | inactive | – | –
62 | OCCN1CCN(CCCN2c3ccccc3Sc3ccc(Cl)cc32)CC1 | – | – | 2.68 µM (active) | – | –
63 | Nc1ncnc2c1ncn2[C@H]1CC[C@@H](CO)O1 | – | – | inactive | inactive | inactive

Row | Compound | Potency [1] | Potency [2] | Potency [3] | Potency [4] | Potency [5]
64 | CC/C=C1/OC(=O)c2ccccc21 | – | 5.51 µM (active) | inactive | inactive | –
65 | CCCCOc1ccc(OCCCN2CCOCC2)cc1 | – | inactive | – | inactive | –
66 | C[C@@H](CN(C)C)CN1c2ccccc2Sc2ccccc21 | – | – | 9.52 µM (active) | – | –
67 | Nc1nnc(-c2ccc([N+](=O)[O-])o2)o1 | – | 39.9 µM (active) | inactive | inactive | –
68 | CCC(=O)C1CC(C(C)C)CC=C1C (stereo not given) | – | 63.3 µM (active) | inactive | 39.9 µM (active) | –
69 | CCC1(CO)COCOC1 | – | – | inactive | inactive | inactive
70 | C=Cc1ccc(S(=O)(=O)O)cc1 | – | 71 µM (active) | inactive | inactive | –
71 | CN1CCCC(n2nc(Cc3ccc(Cl)cc3)c3ccccc3c2=O)CC1 (stereo not given) | – | inactive | – | – | –
72 | CC(C)C(O)(c1ccc(OC(F)(F)F)cc1)c1cncnc1 (stereo not given) | – | – | inactive | – | –
73 | Nc1cccc2c1CN(C1CCC(=O)NC1=O)C2=O (stereo not given) | – | – | inactive | – | –
74 | O=C(/C=C/c1ccc(O)c(O)c1)O[C@@H]1C[C@@](OC(=O)/C=C/c2ccc(O)c(O)c2)(C(=O)O)C[C@@H](O)[C@@H]1O | – | 27.5 µM (active) | inactive | inactive | –
75 | CO/N=C(/C(=O)N[C@@H]1C(=O)N2C(C(=O)O)=C(COC(N)=O)CS[C@H]12)c1ccco1 | – | inactive | inactive | – | –
76 | CCCCCC[C@@H](O)C/C=C\CCCCCCCC(=O)O | – | inactive | inactive | inactive | –
77 | CC(=O)OCCN(CCOC(C)=O)c1ccc(N=Nc2ccc([N+](=O)[O-])cc2C#N)cc1 | – | – | 17.4 µM (active) | 3.56 µM (active) | 15.9 µM (active)
78 | CC(C)C=O | – | – | inactive | – | –
79 | Cc1ccccc1N=C(N)Nc1ccccc1C | – | inactive | inactive | – | –
80 | C=C(C)C(=O)OCCOCCOC(=O)C(=C)C | – | 15.9 µM (active) | inactive | inactive | –
81 | CC1=Nc2ccc3ccccc3c2C1(C)C | – | 20 µM (active) | inactive | inactive | –
82 | CCOC(=O)C1=C(C)NC(C)=C(C(=O)OC)C1c1cccc(Cl)c1Cl (stereo not given) | – | – | inactive | – | –
83 | Cc1ccc2c(Br)cc(Br)c(O)c2n1 | – | 36.3 µM (active) | inactive | inactive | –
